This is a sample that favours compounds with a hit; in the whole collection about 9.4% have one here.
ELG1 repair inh: inhibitors of ELG1-dependent DNA repair in HEK293T cells. HEK293T ELG1-luciferase reporter, luminescence, 16 h; DNA damage induced by 5-fluorouridine. Potency, µM (series often up to 46.1 µM), actives largely listed as inhibitors. hit rate 2.3% among 330,000. AID 504467; note: nearly all actives have a fitted effect of over 55% in size
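In this reporter screen, reduction of luminescence relative to DMSO vehicle indicated activity. Compounds and 5-fluorouridine were added together to 2,000 cells per well, incubated for 16 hr at 37 °C, then developed with ONE-Glo.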
SMN2 splice up: enhancers of SMN2 splice variant expression | Potency, µM (series often up to 46.1 µM), hits mostly activators | hit rate 2.8% among 210,000 | HEK293 SMN2-luciferase splicing reporter, luminescence, 30-36 h | AID 1458; note: nearly all actives have a fitted effect of over 55% in size
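HEK293 cells carry an SMN2 […]–luciferase reporter in which exon 7 inclusion puts luciferase in frame. Cells were plated 10-12 h before compound addition, then incubated 30-36 h at 37C. ONE-Glo luminescence was read; sodium butyrate at 4.5 mM final served as control.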
NPC1 promoter act: activators of NPC1 promoter; Huh7 NPC1 promoter luciferase reporter, 24 h; Potency, µM (series often up to 9.22 µM), actives largely listed as activators; hit rate 2.4% among 320,000; note: nearly all actives have a fitted effect of over 60% in size
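Quantitative HTS used a cell-based reporter: Huh7 cells stably bearing the NPC1 promoter upstream of luciferase were treated with compounds for 24 h, and promoter activation was read as luminescence.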
ELG1 genotoxic: induces genotoxicity in HEK293T cells with luciferase-tagged ELG1 | hit rate 1.3% among 330,000 | AID 504466 | HEK293T ELG1-luciferase reporter, luminescence, 16 h | Potency, µM (titrated, usually from 46 µM), most hits filed as activators; note: nearly all actives have a fitted effect of over 60% in size
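HEK293T cells expressing luciferase-tagged ELG1 were treated with compound or DMSO for 16 hr at 37°C. Luciferase activity was then read after 30 min with ONE-Glo at room temperature; rising signal flags genetic stress.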
FLuc modulator: inhibits or activates purified firefly luciferase, miR-21 counter-screen | Potency, µM (doses to about 57.5 µM), most hits filed as inhibitors | P08659 | purified FLuc, Km substrates, luminescence inhibition | hit rate 6.9% among 360,000 | AID 588342; note: nearly all actives have a fitted effect of over 55% in size
Target sequence (P08659 whole entry, looked up): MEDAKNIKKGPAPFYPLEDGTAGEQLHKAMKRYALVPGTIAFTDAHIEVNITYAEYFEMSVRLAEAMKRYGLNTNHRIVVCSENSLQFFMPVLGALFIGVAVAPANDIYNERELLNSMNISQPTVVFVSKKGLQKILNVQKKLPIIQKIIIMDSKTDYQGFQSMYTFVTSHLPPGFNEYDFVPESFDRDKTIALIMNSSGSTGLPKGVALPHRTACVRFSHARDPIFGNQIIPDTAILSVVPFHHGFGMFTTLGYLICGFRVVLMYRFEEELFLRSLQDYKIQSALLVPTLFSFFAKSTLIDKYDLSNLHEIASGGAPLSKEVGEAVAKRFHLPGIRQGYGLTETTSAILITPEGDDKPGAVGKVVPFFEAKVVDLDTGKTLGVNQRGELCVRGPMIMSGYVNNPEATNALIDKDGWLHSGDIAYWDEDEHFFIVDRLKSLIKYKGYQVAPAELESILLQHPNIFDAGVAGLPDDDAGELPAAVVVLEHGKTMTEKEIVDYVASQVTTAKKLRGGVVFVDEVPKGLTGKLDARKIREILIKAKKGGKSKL
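Purified P. pyralis luciferase (10nM final) with 10uM D-luciferin and 10uM ATP (Km levels) in 50mM Tris acetate pH 7.5, 10mM Mg acetate, 0.01% Tween-20, 0.05% BSA; qHTS 6-point titration, ~60 µM downward; luminescence read.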
Rab9 prom act: activates the Rab9 promoter; Potency, µM (top dose mostly 9.22 µM), actives largely listed as activators; Huh7 Rab9 promoter-luciferase reporter, luminescence, 24 h; hit rate 2.8% among 320,000; note: nearly all actives have a fitted effect of over 60% in size
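Steps: seed 1500 Huh7 Rab9-luc cells per well, rest 2 h at 37 °C; add compound in DMSO; incubate 24 h; add luciferase reagent, 10 min ambient; read luminescence.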
Large screens that a line does not name were inactive; ! = not confirmed by another sample. Calls come from the whole dose curve; as a rule, active = well fitted curve in the direction sought with a large enough effect; inconclusive = small, poorly fitted or top-dose-only effect, or another doubt; inactive = no such curve, though single readings can be large; an effect the other way counts as inactive or inconclusive.

N#C/C(=C\c1ccc(-c2ccccc2)o1)C(=O)Nn1cnnc1	FLuc modulator 19µM
Cc1cc(C)cc(N/C(N)=N/c2nc(C)cc(C)n2)c1	ELG1 repair inh 14.6µM
COC(=O)N1CCC2(CCCN(c3ncccn3)C2)CC1	none (no result: ELG1 repair inh, NPC1 promoter act, ELG1 genotoxic, FLuc modulator, Rab9 prom act)
O=c1c(Cl)c(NCCO)cnn1-c1cccc(Cl)c1	ELG1 repair inh inconclusive, SMN2 splice up inconclusive
Cc1ccc(NC(=O)C2CCCN(S(=O)(=O)c3ccc4c(c3)CCCC(=O)N4)C2)cc1N(C)C (centres undefined)	none (no result: ELG1 repair inh, SMN2 splice up, NPC1 promoter act, ELG1 genotoxic, Rab9 prom act)
COc1ccc(C(=O)N/N=C(\C)CC(=O)Nc2ccc3ccccc3c2)c(OC)c1	none (no result: SMN2 splice up)
CCCCCCn1cnc2c(c1=O)c1nc3ccccc3nc1n2/N=C/c1ccco1	ELG1 repair inh 14.6µM
COc1ccc(/C=C2\SC(=S)N(CC(=O)NC3C=CS(=O)(=O)C3)C2=O)cc1 (centres undefined)	FLuc modulator 1.9µM (no result: SMN2 splice up)
NC(=O)Cc1nc(-c2ccc([N+](=O)[O-])cc2)cs1	ELG1 repair inh 18µM
C=CC1=C2C=C(C3CC3)N(Cc3ccccc3)C=C2C(=O)C(C)(OC(=O)c2ccco2)C1=O (centres undefined)	none (no result: ELG1 repair inh, NPC1 promoter act, ELG1 genotoxic, FLuc modulator, Rab9 prom act)
COc1ccc(Cn2c(CCC(=O)NCc3cccc(Cl)c3)nc3cccnc32)cc1	none (no result: ELG1 repair inh, NPC1 promoter act, ELG1 genotoxic, Rab9 prom act)
CN(C)CCNC(=O)Cc1ccc(NC(=O)N2CCCCc3ccccc32)cc1	none (no result: ELG1 repair inh, SMN2 splice up, NPC1 promoter act, ELG1 genotoxic, Rab9 prom act)
Cc1cccc(C)c1N/C=C/c1onc(C)c1[N+](=O)[O-]	none (no result: ELG1 repair inh, NPC1 promoter act, ELG1 genotoxic, Rab9 prom act)
COc1cccc(C2=CC(c3ccccc3F)n3ncc(C(=O)Nc4ccc(C)cc4)c3N2)c1 (centres undefined)	none (no result: ELG1 repair inh, SMN2 splice up, NPC1 promoter act, ELG1 genotoxic, Rab9 prom act)
CCCCCCCCCCCCCCCCn1cc[n+](C)c1	ELG1 repair inh 7.3µM
CCOc1ccccc1Nc1nc(-c2sc(NC(=O)c3ccco3)nc2C)cs1	ELG1 repair inh inconclusive
Cc1cc(C)c(NC(=O)CCC(=O)N2Cc3ccccc3Oc3ncccc32)c(C)c1	none (no result: ELG1 repair inh, SMN2 splice up, NPC1 promoter act, ELG1 genotoxic, Rab9 prom act)
Cc1cccc2c1cnn2C(=O)Nc1ccc(Br)cc1F	NPC1 promoter act 0.282µM, FLuc modulator inconclusive, Rab9 prom act inconclusive (no result: SMN2 splice up)
COc1ccc(OC)c(NC(=O)Nc2cccc(OCc3cc(=O)n4cc(C)ccc4n3)c2)c1	FLuc modulator 1.2µM (no result: ELG1 repair inh, SMN2 splice up, NPC1 promoter act, ELG1 genotoxic, Rab9 prom act)
Cc1nn(-c2ccccc2)c(Cl)c1C(=O)Nc1nnc(C2CCCC2)s1	none
Cc1cc(C(=O)CN2C(=O)C(=O)N(Cc3ccccc3)C2=O)c(C)n1Cc1ccc(F)cc1	none (no result: SMN2 splice up)
Nc1ccc(-c2nc3cc(N)ccc3o2)cc1	ELG1 repair inh inconclusive, NPC1 promoter act 0.4µM, ELG1 genotoxic 5.2µM, FLuc modulator 2.7µM, Rab9 prom act 0.63µM (no result: SMN2 splice up)
CC(=O)Nc1ccc(Nc2nc(-c3cc4ccccc4oc3=O)cs2)cc1	ELG1 repair inh inconclusive, NPC1 promoter act inconclusive, ELG1 genotoxic inconclusive, FLuc modulator 5.4µM, Rab9 prom act inconclusive (no result: SMN2 splice up)
O=C(CSc1ncc(S(=O)(=O)c2ccccc2)c(=O)[nH]1)Nc1ccccc1Cl	none (no result: SMN2 splice up)
O=C1C2C(C(=O)N1CCN1CCN(Cc3ccc([N+](=O)[O-])cc3)CC1)[C@H]1C=C[C@@H]2C1 (some centres undefined)	ELG1 repair inh 16µM (no result: SMN2 splice up)
Cc1c(-c2nsc(NC(=O)c3ccc(Cl)cc3)n2)nnn1-c1ccc(C(C)C)cc1	none (no result: ELG1 repair inh, SMN2 splice up, NPC1 promoter act, ELG1 genotoxic, Rab9 prom act)
CC(C)C(=O)Nc1nc2cc3c(cc2s1)OCCO3	ELG1 repair inh inconclusive, NPC1 promoter act 0.891µM, ELG1 genotoxic inconclusive, FLuc modulator 2.39µM, Rab9 prom act 0.501µM (no result: SMN2 splice up)
Cc1nn2c(C(F)(F)F)cc(-c3ccc(Cl)cc3)nc2c1C(=O)N1CCOCC1	ELG1 repair inh 16.4µM
CCOc1ccc(CNC(=O)c2c(C)nn(-c3ccc(F)cc3)c2-n2cccc2)cc1	none (no result: ELG1 repair inh, SMN2 splice up, NPC1 promoter act, ELG1 genotoxic, Rab9 prom act)
O=C(CSc1ccc(F)cc1)Nc1ccc(C2SCCS2)cc1	ELG1 repair inh inconclusive, NPC1 promoter act inconclusive, ELG1 genotoxic inconclusive, FLuc modulator 11µM, Rab9 prom act inconclusive (no result: SMN2 splice up)
O=C(Nc1sc2c(c1C(=O)O)CCC2)c1ccco1	ELG1 repair inh inconclusive, SMN2 splice up inconclusive, ELG1 genotoxic inconclusive, FLuc modulator inconclusive
O=C(c1cc(-c2ccc(Cl)cc2)nc2ccccc12)N1CCOCC1	FLuc modulator 19µM (no result: SMN2 splice up)
O=C(c1ccco1)N(CCCN1CCOCC1)c1nc(-c2ccc(Cl)cc2)cs1	ELG1 repair inh 21µM
Cc1ncc(CO)c2c1Oc1nc(-c3ccc(F)cc3)nc(SCC(=O)N3CCCCC3)c1C2	none (no result: ELG1 repair inh, SMN2 splice up, NPC1 promoter act, ELG1 genotoxic, Rab9 prom act)
Cc1ccc2c(CNCc3ccc(C)o3)c(C(=O)O)n(Cc3ccccc3C)c2c1	none (no result: ELG1 repair inh, SMN2 splice up, NPC1 promoter act, ELG1 genotoxic, Rab9 prom act)
Cc1ccc(C(=O)N/C(=C/c2ccco2)C(=O)NCCc2c[nH]c3ccccc23)cc1	FLuc modulator 15µM
O=S(=O)(c1ccc(Cl)cc1)c1nc(-c2cccs2)oc1SCc1ccc(F)cc1	none (no result: ELG1 repair inh, NPC1 promoter act, ELG1 genotoxic, Rab9 prom act)
Cc1c(C(=O)N2CCOCC2)sc2ncnc(N3CCc4ccccc4C3)c12	FLuc modulator inconclusive
Cc1nnc(NC(=O)c2cccc(F)c2)s1	ELG1 repair inh inconclusive, FLuc modulator inconclusive
CCOc1ccc(CCNC(=O)Cn2nc(CC)n3c(cc4sccc43)c2=O)cc1	none (no result: ELG1 repair inh, NPC1 promoter act, ELG1 genotoxic, Rab9 prom act)
COc1cc(CNc2ccc(N3CCCCC3)cc2)ccc1OCC(=O)NC(C)(C)C	ELG1 repair inh 9.2µM, FLuc modulator 5.36µM (no result: SMN2 splice up)

Assay outcomes deposited in PubChem by National Center for Advancing Translational Sciences (NCATS).
